Experimental data as given in PubChem BioAssay (Tox21).
Inconclusive results are not listed. The source made the active and inactive calls. The call rests on the fitted dose curve; in most records, active means well fitted curve in the direction sought with a large enough effect in the repeat runs; inconclusive means weak or mixed curves; inactive means no such curve, though single readings can be large; an effect the other way counts as inactive or inconclusive.

Key:
[1] = qHTS RealTime-Glo MT Cell Viability Assay in HepG2 cells - 40 hour (AID 1224870); further: nearly all actives have a fitted effect of over 50% in size
Outline: (§1)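 HepG2 cells (600/well) mixed with RealTime-Glo MT reagent, settled 5 h at 37 C/5% CO2 before compound addition. Nonlytic NanoLuc luminescence from viable-cell prosubstrate reduction read repeatedly during 40 h treatment at 37 C.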

[2] = qHTS RealTime-Glo MT Cell Viability Assay in HEK293 cells - 16 hour (AID 1224872); further: nearly all actives have a fitted effect of over 50% in size; further: potency means the concentration at half of the fitted maximal effect
Outline: (§2)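 HEK293 cells seeded with NanoLuc/prosubstrate reagent, rested 5 h at 37 C, then dosed and kept at 37 C up to 40 h. Nonlytic real-time luminescence from viable cells read at 0, 8, 16, 24, 32 and 40 h.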

[3] = qHTS RealTime-Glo MT Cell Viability Assay in HepG2 cells - 8 hour (AID 1224873); further: nearly all actives have a fitted effect of over 55% in size; further: potency means the concentration at half of the fitted maximal effect
Outline: as §1

[4] = qHTS RealTime-Glo MT Cell Viability Assay in HEK293 cells - 40 hour (AID 1224874); conditions: RealTime-Glo luminescence; max response: hits give low values; further: nearly all actives have a fitted effect of over 50% in size; further: potency means the concentration at half of the fitted maximal effect
Outline: (§3)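 Tox21 screen in HEK293 using RealTime-Glo MT chemistry, with cells and reagent co-dispensed. Luminescence proportional to viable cell number was captured at intervals during 40 h compound exposure at 37 C.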

[5] = A CellTox Green Cytotoxicity Assay to monitor cytotoxicity in HEK293 cells - 24 hour (AID 1224875); further: series mostly up to about 77 µM; nearly all actives have a fitted effect of over 45% in size
Outline: (§4)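 Seeding of HEK293 cells together with cytotoxicity dye preceded a 5 h incubation at 37 C/5% CO2. Test compounds in DMSO were then added and fluorescence monitored across 40 h.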

[6] = qHTS RealTime-Glo MT Cell Viability Assay in HepG2 cells - 32 hour (AID 1224877); further: nearly all actives have a fitted effect of over 55% in size
Outline: (§5)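 HepG2 cells (600/well) were dispensed with RealTime-Glo reagents, incubated 5 h at 37 °C, then treated with compounds in DMSO for up to 40 h. Nonlytic NanoLuc luminescence reflecting viable cells was read at each stated time point.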

[7] = A CellTox Green Cytotoxicity Assay to monitor cytotoxicity in HepG2 cells - 40 hour (AID 1224879); further: nearly all actives have a fitted effect of over 40% in size; further: potency means the concentration at half of the fitted maximal effect
Outline: (§6)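 Nonlytic assay: viable cells exclude the dye, so fluorescence scales with cell death. HepG2 at 600 cells/well, compounds added after 5 h, signal read across 40 h.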

[8] = qHTS RealTime-Glo MT Cell Viability Assay in HEK293 cells - 0 hour (AID 1224880); further: top concentration of the series differs between compounds; nearly all actives have a fitted effect of over 45% in size
Outline: as §3

[9] = A CellTox Green Cytotoxicity Assay to monitor cytotoxicity in HEK293 cells - 32 hour (AID 1224881); further: nearly all actives have a fitted effect of over 40% in size
Outline: as §4

[10] = A CellTox Green Cytotoxicity Assay to monitor cytotoxicity in HepG2 cells - 0 hour (AID 1224882); further: nearly all actives have a fitted effect of over 35% in size
Outline: as §6

[11] = A CellTox Green Cytotoxicity Assay to monitor cytotoxicity in HepG2 cells - 32 hour (AID 1224883); further: nearly all actives have a fitted effect of over 50% in size; further: potency means the concentration at half of the fitted maximal effect
Outline: as §6

[12] = qHTS RealTime-Glo MT Cell Viability Assay in HepG2 cells - 16 hour (AID 1224885); further: nearly all actives have a fitted effect of over 50% in size; further: potency means the concentration at half of the fitted maximal effect
Outline: as §5

[13] = qHTS RealTime-Glo MT Cell Viability Assay in HEK293 cells - 24 hour (AID 1224886); further: nearly all actives have a fitted effect of over 50% in size; further: potency means the concentration at half of the fitted maximal effect
Outline: as §2

[14] = qHTS RealTime-Glo MT Cell Viability Assay in HEK293 cells - 8 hour (AID 1224887); further: nearly all actives have a fitted effect of over 50% in size; further: potency means the concentration at half of the fitted maximal effect
Outline: as §3

[15] = A CellTox Green Cytotoxicity Assay to monitor cytotoxicity in HEK293 cells - 16 hour (AID 1224888); further: nearly all actives have a fitted effect of over 35% in size
Outline: as §4

[16] = qHTS RealTime-Glo MT Cell Viability Assay in HepG2 cells - 0 hour (AID 1224889); further: nearly all actives have a fitted effect of over 50% in size
Outline: as §5

[17] = A CellTox Green Cytotoxicity Assay to monitor cytotoxicity in HepG2 cells - 16 hour (AID 1224876); further: nearly all actives have a fitted effect of over 45% in size
Outline: as §6

[18] = A CellTox Green Cytotoxicity Assay to monitor cytotoxicity in HepG2 cells - 24 hour (AID 1224878); further: nearly all actives have a fitted effect of over 45% in size
Outline: as §6

[19] = A CellTox Green Cytotoxicity Assay to monitor cytotoxicity in HEK293 cells - 8 hour (AID 1224884); further: nearly all actives have a fitted effect of over 35% in size
Outline: as §4

[20] = A CellTox Green Cytotoxicity Assay to monitor cytotoxicity in HEK293 cells - 40 hour (AID 1224871); further: nearly all actives have a fitted effect of over 45% in size
Outline: as §4
On the % scale 0 is the no-effect control and ±100 the full control effect.

CN1CC(=O)N2[C@H](c3ccc4c(c3)OCO4)c3[nH]c4ccccc4c3C[C@@H]2C1=O
inactive: Potency [1] | Potency [2] | Potency [3] | max response [4] -16.3% | Potency [5] | Potency [6] | Potency [7] | Potency [8] | Potency [9] | Potency [10] | Potency [11] | Potency [12] | Potency [13] | Potency [14] | Potency [15] | Potency [16]

Cc1cccc(O)c1N
inactive: Potency [1] | Potency [2] | Potency [3] | Potency [5] | Potency [17] | Potency [6] | Potency [18] | Potency [7] | Potency [8] | Potency [9] | Potency [10] | Potency [11] | Potency [19] | Potency [12] | Potency [13] | Potency [14] | Potency [15] | Potency [16]

Oc1cccc(Nc2ccccc2)c1
active: Potency [2] 22.8 µM | Potency [4] 12.8 µM | Potency [13] 14.4 µM | Potency [14] 11.4 µM
inactive: Potency [1] | Potency [3] | Potency [5] | Potency [17] | Potency [6] | Potency [18] | Potency [7] | Potency [8] | Potency [9] | Potency [10] | Potency [11] | Potency [19] | Potency [12] | Potency [15] | Potency [16]

N#CCCN(CCO)CCO
inactive: Potency [1] | Potency [2] | Potency [3] | max response [4] 0.524% | Potency [5] | Potency [17] | Potency [6] | Potency [7] | Potency [8] | Potency [9] | Potency [10] | Potency [11] | Potency [19] | Potency [12] | Potency [13] | Potency [14] | Potency [15] | Potency [16]

CC[N+](CC)(CCNC(=O)C(=O)NCC[N+](CC)(CC)Cc1ccccc1Cl)Cc1ccccc1Cl
inactive: Potency [1] | Potency [2] | Potency [3] | max response [4] 0.73% | Potency [5] | Potency [17] | Potency [6] | Potency [18] | Potency [7] | Potency [8] | Potency [9] | Potency [10] | Potency [11] | Potency [19] | Potency [12] | Potency [14] | Potency [15] | Potency [16]

O=C(Nc1cccc2c(=O)cc(-c3nn[nH]n3)oc12)c1ccc(OCCCCc2ccccc2)cc1
inactive: Potency [1] | Potency [2] | Potency [3] | max response [4] -0.852% | Potency [5] | Potency [6] | Potency [9] | Potency [19] | Potency [12] | Potency [13] | Potency [14] | Potency [15]

Cc1ccc(OC(=O)c2ccccc2O)cc1
inactive: Potency [1] | Potency [2] | Potency [3] | max response [4] -11.7% | Potency [5] | Potency [17] | Potency [6] | Potency [18] | Potency [7] | Potency [8] | Potency [10] | Potency [11] | Potency [12] | Potency [13] | Potency [14] | Potency [15] | Potency [16]

c1ccc2sc(SN(C3CCCCC3)C3CCCCC3)nc2c1
inactive: Potency [1] | Potency [2] | Potency [3] | max response [4] 3.85% | Potency [5] | Potency [17] | Potency [6] | Potency [18] | Potency [7] | Potency [8] | Potency [9] | Potency [10] | Potency [11] | Potency [19] | Potency [12] | Potency [14] | Potency [15] | Potency [16]

Brc1cc(Br)c(Oc2cc(Br)c(Br)cc2Br)cc1Br
inactive: Potency [1] | Potency [2] | Potency [3] | max response [4] -1.98% | Potency [5] | Potency [17] | Potency [18] | Potency [7] | Potency [8] | Potency [9] | Potency [10] | Potency [11] | Potency [19] | Potency [12] | Potency [13] | Potency [14] | Potency [15] | Potency [16]

CCCCCCNC(=O)n1cc(F)c(=O)[nH]c1=O
inactive: Potency [1] | Potency [2] | Potency [3] | max response [4] -6.08% | Potency [5] | Potency [17] | Potency [6] | Potency [7] | Potency [8] | Potency [9] | Potency [10] | Potency [11] | Potency [12] | Potency [13] | Potency [14] | Potency [15] | Potency [16]

Nc1nnc(-c2ccc([N+](=O)[O-])o2)o1
inactive: Potency [20] | Potency [2] | Potency [3] | max response [4] -27% | Potency [5] | Potency [17] | Potency [18] | Potency [8] | Potency [9] | Potency [10] | Potency [19] | Potency [13] | Potency [14] | Potency [15] | Potency [16]

CC(=O)Nc1cc(S(=O)(=O)O)cc2cc(S(=O)(=O)O)c(N=Nc3ccccc3)c(O)c12
inactive: Potency [20] | Potency [2] | Potency [3] | max response [4] -17.9% | Potency [5] | Potency [17] | Potency [6] | Potency [18] | Potency [7] | Potency [8] | Potency [9] | Potency [10] | Potency [11] | Potency [19] | Potency [12] | Potency [13] | Potency [14] | Potency [15] | Potency [16]

CCOc1ccc(Cc2nccc3cc(OCC)c(OCC)cc23)cc1OCC
active: Potency [2] 9.52 µM | Potency [3] 12 µM | Potency [4] 5.35 µM | Potency [7] 7.56 µM | Potency [11] 5.35 µM | Potency [12] 19 µM | Potency [13] 7.56 µM | Potency [14] 10.7 µM
inactive: Potency [20] | Potency [5] | Potency [17] | Potency [18] | Potency [8] | Potency [9] | Potency [10] | Potency [19] | Potency [15] | Potency [16]

C=C(C)CCCC(C)CCO (configuration not stated)
inactive: Potency [20] | Potency [2] | Potency [3] | max response [4] -17.9% | Potency [5] | Potency [17] | Potency [18] | Potency [7] | Potency [8] | Potency [9] | Potency [10] | Potency [11] | Potency [13] | Potency [14] | Potency [15] | Potency [16]

O=C1Cc2ccccc2N1c1c(Cl)cccc1Cl
inactive: Potency [1] | Potency [3] | Potency [5] | Potency [17] | Potency [6] | Potency [8] | Potency [9] | Potency [10] | Potency [19] | Potency [15] | Potency [16]
active: Potency [4] 21.9 µM | Potency [13] 38.9 µM
